Measured values from PubChem BioAssay (NCI).
About 83,000 compounds went through this panel and 20% of them were active in at least one assay; those are over-represented in the sample as a whole.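 Cells were grown in 96-well plates and exposed to the test compound at a single concentration for 48 hours; results are reported as percent growth, with values below 10 considered active.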 A number with no mark means an inactive call. Active and inactive are the calls of the source.

Experiments:
Experiment in all cases: NCI-60 one-dose screen, 48 h (100 = growth as untreated, 0 = no growth, -100 = all killed)
Settings in all cases: 10 µM unless noted
BT-549 breast = test system: BT-549 breast
MDA-MB-435 melanoma = test system: MDA-MB-435 melanoma
SW-620 colon = test system: SW-620 colon
MCF7 breast = test system: MCF7 breast
HCT-116 colon = test system: HCT-116 colon
HCC-2998 colon = test system: HCC-2998 colon
KM12 colon = test system: KM12 colon

| SMILES | growth (BT-549 breast) | growth (MDA-MB-435 melanoma) | growth (SW-620 colon) | growth (MCF7 breast) | growth (HCT-116 colon) | growth (HCC-2998 colon) | growth (KM12 colon) |
| --- | --- | --- | --- | --- | --- | --- | --- |
| CCCC(CCC)Oc1ccc(CCCC2=C(O)c3ccccc3C(=O)C2=O)cc1 | 35.5% | 37.4% | 28.1% | 29% | 16.7% | 13.4% | 23.7% |
| CCOC(=O)c1c2c(cn1Cc1ccccc1)-c1oncc1CC2 | 94.5% | 111% | 103% | 98.8% | 90.5% | 111% | 104% |
| COc1ccc2c(N)ncc(C#Cc3cc(C(=O)Nc4ccc(CN5CCN(C)CC5)c(C(F)(F)F)c4)cnc3C)c2c1 | 46% | -56.7% (active) | -57.7% (active) | -49.2% (active) | -75.8% (active) | 19.3% | -49.1% (active) |
| Cc1ccc(C(=O)C(Br)C(Br)c2ccccc2)cc1 (stereo not drawn) | 104% | 99.8% | 27.8% | 25.7% | -65.7% (active) | 116% | 99.1% |
| CCOc1ccccc1/C=N\N=C(N/N=C/c1ccccc1OCC)N/N=C/c1ccccc1OCC | 31.8% | 13.4% | 12.1% | 3.52% (active) | 13.1% | 23.9% | 10.7% |
| CCC(C)C1NC(=O)C(CC(C)C)NC(=O)C(C)NC(=O)C(C(C)C)NC(=O)C(CCCCN)NC(=O)C(CC(C)C)NC(=O)C(C(C)C)NC(=O)[C@H](C)NC(=O)C(C(C)CC)NC(=O)C(CCCN=C(N)N)NC(=O)C(CCCCN)NC(=O)C(CCCN=C(N)N)NC(=O)C(CCCCN)NC(=O)C([C@H](C)CC)NC(=O)C(CCCCN)NC1=O (stereo partly drawn) | 14.4% | 11.2% | 19.6% | 20.5% | 3.67% (active) | 16.7% | -6.4% (active) |
| CC(=O)OC1/C=C\CC/C=C\C1 (stereo not drawn) | 110% | 103% | 101% | 106% | 107% | 129% | 103% |
| CC(C)OC(=O)c1ccc2n1CCCc1cnc(Nc3ccccc3)nc1-2 | 86.4% | 42.7% | 91% | 65.4% | 73.2% | 104% | 52.8% |
| CCN(CC)CCCC(C)Nc1c(C)cnc2cc(Cl)c(C)cc12 (stereo not drawn) | 69.2% | 89.9% | 85.9% | 85.6% | 56.9% | 74.5% | 81.9% |
| Cc1ncc(C(=O)Nc2ccc(CN3CCN(C)CC3)c(C(F)(F)F)c2)cc1C#Cc1cnc(NC2CC2)c2ncccc12 | -91.7% (active) | -86.4% (active) | -74.3% (active) | -76.8% (active) | -90% (active) | -54.4% (active) | -82.6% (active) |
| Cc1cc2cn3c4ccc(O)cc4nc(N)c3c2cc1C | – | -31.2% (active) | 11% | -46.8% (active) | -100% (active) | – | 6.3% (active) |
| CCN(CC)c1ccc2nc3ccc(N=Nc4ccc(O)cc4)cc3[n+](-c3ccccc3)c2c1 | – | 48.6% | – | -13.8% (active) | 8.46% (active) | 62.8% | 34.8% |
| C=C1CCC2C3(C)COC(c4ccccc4)OC3CCC2(C)C1C/C=C1/C(=O)OCC1O (stereo not drawn) | 56.5% | 72.8% | – | – | 38.6% | 94.1% | – |
| O=C(Nc1ccc(-n2cc(-c3ccncc3)c(-c3ccc(Cl)c(O)c3)n2)cc1)c1cc(C(F)(F)F)cc(C(F)(F)F)c1 | – | 52.5% | 81.4% | 30.3% | 33.6% | 74.2% | 28% |
| COC(=O)C(Cc1cnc[nH]1)N1CC(=O)N2[C@@H](c3ccccc3)SC[C@H]2C1=O (stereo partly drawn) | – | 103% | 108% | 106% | 103% | 99.6% | 108% |
| Cc1c([C@H](C(Cl)Cl)[C@H](O)[C@H]2C[C@H](C)C(=O)O2)ccc2c1C(=O)[C@H]1[C@H]2C[C@@H](Br)[C@@]23O[C@@H](CO[C@H]2O)CC13C (stereo partly drawn) | 37.6% | -40% (active) | 14.6% | – | 15.1% | 8.99% (active) | 2.99% (active) |
| Cc1cc2cn3c4ccc(O)cc4[nH]c(=O)c3c2cc1C | – | 0.693% (active) | -100% (active) | -57.2% (active) | -100% (active) | 24.1% | -36.9% (active) |
| Nc1nc2cc(O)ccc2n2cc3c(F)cccc3c12 | – | -8.3% (active) | 17.5% | -7.71% (active) | 15.1% | – | 35.3% |
| CC1(C)Oc2cc3oc(=O)ccc3cc2C[C@@H]1OCCOS(=O)(=O)c1ccc(C#N)cc1 | 90.3% | 94.9% | 89.3% | 82.3% | 110% | 103% | 103% |
| CN1CCN(Cc2ccc(NC(=O)c3cncc(C#Cc4c(N)ncc5ccc(F)cc45)c3)cc2C(F)(F)F)CC1 | 36.7% | -80.1% (active) | -43.2% (active) | 6.26% (active) | – | 42.2% | -24.9% (active) |
| COC(=O)c1ccc2[nH]c(O)c(C(=Nc3ccc(N(C)C(=O)CN4CCN(C)CC4)cc3)c3ccc([N+](=O)[O-])cc3)c2c1 | 49.1% | 49.9% | 54.7% | 30.6% | – | 66.7% | 16.2% |
| CC/C(=N\Nc1nc2ccccc2n1C)c1ccccn1 | 21% | 18.9% | 30% | 8.78% (active) | 11.7% | – | 18.5% |
| C/C(=N\Nc1cccc(Cl)n1)c1ccccn1 | 22.9% | 31.3% | 32.5% | – | 10% | 32.6% | 25.8% |
| O=c1c2c(c3ccccc3n1-c1ccccc1)NC(=S)NC2c1ccccc1 (stereo not drawn) | – | 111% | 107% | 42.3% | 96.1% | 98.8% | 104% |
| O=C1/C(=N\c2cc(=O)[nH]n2S(=O)(=O)c2ccccc2)Nc2ccccc21 | 106% | 108% | 99.3% | 96.5% | – | – | 99.4% |

| SMILES | growth (BT-549 breast) | growth (MDA-MB-435 melanoma) | growth (SW-620 colon) | growth (MCF7 breast) | growth (HCT-116 colon) | growth (HCC-2998 colon) | growth (KM12 colon) |
| --- | --- | --- | --- | --- | --- | --- | --- |
| COC(=O)c1ccc2[nH]c(O)c(C(=Nc3ccc(N(C)C(=O)CN4CCN(C)CC4)cc3)c3cccc(OC)c3)c2c1 | 11.2% | 31.8% | 2.03% (active) | 6.86% (active) | -5.68% (active) | – | 4.88% (active) |
| CN1CCN(Cc2ccc(NC(=O)c3ccc(C#Cc4c(N)ncc5ccc(F)cc45)cc3)cc2C(F)(F)F)CC1 | 27.7% | -92% (active) | -52.5% (active) | -77.3% (active) | – | – | -75.5% (active) |
| C=C(C)C(C(=O)OCC)(C(=O)OCC)C(C)C | 115% | – | 107% | 97.4% | 109% | 119% | 106% |
| COc1cccc(NC(=O)NCCNc2nccc(-c3c(-c4ccc(F)cc4)nc4sccn34)n2)c1 | – | 76.9% | 101% | 32% | 67.8% | 105% | 87.7% |
| CCS(=O)(=O)OCCO[C@H]1Cc2cc3ccc(=O)oc3cc2OC1(C)C | 100% | 107% | 97% | 95.1% | 106% | – | 104% |
| Cc1ccc(C(=O)Nc2ccc(CN3CCN(C)CC3)c(C(F)(F)F)c2)cc1C#Cc1cnc(N)c2ccc(C#N)cc12 | 53.1% | 10.8% | 46.2% | 74.2% | – | 93% | 18.4% |
| CC1=C[C@@H]2c3c(c(O)c(O)c4oc5cc(O)cc(O)c5c(=O)c34)[C@@H](c3cc(O)c(O)c4oc5cc(O)cc(O)c5c(=O)c34)[C@@H]2C(C)(C)C1 | 12.1% | -42.1% (active) | -50.9% (active) | -44.8% (active) | -78.8% (active) | -34.5% (active) | -55.2% (active) |
| CC1(C)N=C(N)N=C(N)N1c1cccc(CCCCOc2ccccc2)c1 | 35.7% | – | 12.6% | 1.62% (active) | 11.3% | 27.1% | 15.9% |
| CCn1cnc(C[C@H](NC(=O)[C@@H](NC(=O)Nc2cc(C(F)(F)F)cc(C(F)(F)F)c2)C(C)C)C(=O)OC)c1 | -97.6% [100 µM] (active) | -87.1% [100 µM] (active) | -44.1% [100 µM] (active) | – | -88.1% [100 µM] (active) | -86.3% [100 µM] (active) | -81.9% [100 µM] (active) |
| NC(CSC(c1ccccc1)(c1ccccc1)c1ccccc1)C(=O)NCC(=O)O (stereo not drawn) | 70.4% | -5.86% (active) | 41.6% | 45% | – | 28% | 77.5% |
| COc1cc2ncnc(-n3ncc4cc(NC(=O)Nc5ccccc5)ccc43)c2cc1OC | 24.9% | 31.6% | 49.5% | – | 6.38% (active) | 34.1% | 4.62% (active) |
| O=C1CSC(c2ccccc2Cl)N1c1nnc(-c2ccncc2)o1 (stereo not drawn) | 116% | 99.6% | 99.6% | – | 85.5% | – | 105% |
| COC(=O)Nc1nc2ccc(C(=O)c3ccccc3N(C)C3COC3)cc2[nH]1 | 60.4% | -42.1% (active) | 14.9% | – | 30.4% | 67.2% | 17% |
| COc1cc2cn3c4ccc(O)cc4[nH]c(=O)c3c2cc1OC | – | 9.28% (active) | 16.8% | -77.9% (active) | – | 13.1% | -2.22% (active) |
| Clc1ccc(N/N=C(\c2ccccc2)c2ccccn2)nc1 | 16.7% | 26.6% | 27.2% | 3.62% (active) | – | 35.9% | 21.7% |
| Oc1ccc([S+](c2ccc(O)cc2)c2ccc(O)cc2)cc1 | 107% | 107% | 107% | – | 107% | 106% | 107% |
| COc1cccc(-c2cc(-c3cc4ccccc4oc3=O)nc(N)n2)c1 | – | 119% | 103% | 70% | 95.1% | – | 95.4% |
| CCOc1nc(-c2ccccc2)cc2c(O)c(C(=O)N/N=C/c3ccccc3O)[nH]c(=O)c12 | 97.8% | 113% | 74.9% | 72.8% | 88.3% | – | 80.6% |
| C/C=C(/C)C(=O)OC1C=C(CO)C(=O)C(OC(=O)/C(C)=C\C)C1C(C)C (stereo not drawn) | -32.7% (active) | -78.7% (active) | -59% (active) | -16.6% (active) | -76.1% (active) | -85.9% (active) | -41.3% (active) |
| Cc1nc2c(nnn2-c2ccccc2)c2nc(-c3ccccc3)oc(=O)c12 | 105% | 111% | 109% | 92.3% | – | 116% | 118% |
| Cc1nc(NC(=O)NC2CCCCC2)sc1C(=O)NN | – | 115% | 106% | 105% | 83.8% | 162% | 102% |
| COC(c1ccccc1)C(Br)C(=O)c1ccccc1 (stereo not drawn) | 92.4% | 96.3% | 125% | 98.5% | 87.7% | – | 114% |
| Cc1ccc(S(=O)(=O)NC(CCC(=O)Nc2ccccc2)C(=O)Nc2ccccc2)cc1 (stereo not drawn) | -14.9% (active) | -1.32% (active) | 11.1% | -8.66% (active) | – | 0.86% (active) | 0.4% (active) |
| CCCCN(CCCC)CC(O)CN(CC)CC (stereo not drawn) | 96.1% | 92.2% | 99.3% | 96% | 97% | – | 108% |
| Cc1nc2c(nnn2-c2ccccc2)c2nc(-c3ccc(Cl)cc3)oc(=O)c12 | 107% | 106% | 107% | 95.2% | 109% | – | 113% |
